Measured values from PubChem BioAssay AID492947 (National Center for Advancing Translational Sciences (NCATS), 2010).
About 80 (0.02%) of roughly 330,000 compounds were called active. Calls follow the shape of the dose curve; as a rule, active = well fitted activation curve with a large enough effect; inconclusive = small, poorly fitted or top-dose-only effect; inactive = flat fitted curve, though single readings scatter. Many of the other results were omitted from the sample, so actives are more common in it than they were. Square brackets hold non-standard residues; d marks the D form. Peptide text beside a SMILES is read from it. * marks the point of attachment. PhAc = O=C(Cc1ccccc1)*

Target: Beta-2 adrenergic receptor (Homo sapiens) (UniProt P07550)
Sequence (P07550 whole entry, looked up): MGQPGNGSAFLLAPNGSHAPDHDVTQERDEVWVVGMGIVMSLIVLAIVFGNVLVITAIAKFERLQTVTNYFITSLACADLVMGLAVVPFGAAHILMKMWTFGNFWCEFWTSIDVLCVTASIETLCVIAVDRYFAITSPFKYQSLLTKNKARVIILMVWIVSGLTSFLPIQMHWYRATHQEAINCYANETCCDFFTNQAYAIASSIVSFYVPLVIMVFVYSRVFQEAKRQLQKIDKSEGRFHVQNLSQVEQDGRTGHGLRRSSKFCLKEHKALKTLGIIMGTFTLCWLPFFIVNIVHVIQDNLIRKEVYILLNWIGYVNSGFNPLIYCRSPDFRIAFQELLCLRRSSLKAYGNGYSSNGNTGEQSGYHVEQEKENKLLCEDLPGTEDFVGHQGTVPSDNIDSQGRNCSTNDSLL
Experiment: qHTS assay of beta-arrestin-biased ligands of beta2-adrenergic receptor;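 also: 0% = DMSO controls and full agonism = EC100 isoproterenol or metaproterenol; nearly all actives have a fitted effect of over 65% in size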
Conditions: beta-arrestin recruitment to beta2AR, cell-based reporter; series mostly up to 46.1 µM; activation: at the top concentration
Excerpt: NIH Molecular Libraries Probe Production Network [MLPCN]
NIH Chemical Genomics Center [NCGC]
PI: Bryan Roth and Bob Lefkowitz
The concept of biased agonism is an emerging concept of molecular pharmacology which proposes that seven transmembrane receptors (7TMRs) or G protein-coupled receptors (GPCRs), exist in multiple signaling conformations and complexes and that ligands (either agonists or antagonists) can induce signaling biased responses for distinct signal transduction cascades.
Furthermore, accumulating evidence over the last decade has drawn attention to a novel function of beta-arrestins as signal transducers that scaffold various signaling molecules upon activation of 7TMRs. […] This beta-arrestin-biased signaling presumably leads to distinct physiological outcomes from those by G protein activation.
Additionally, the active receptor conformations which […] on this beta-arrestin signaling are likely different from those activating G protein signaling
The goal of this screening project will be to discover and optimize novel beta-arrestin-biased ligands for beta2-AR signaling. A luminescent cell-based assay for beta2-AR-mediated agonism, known as the Tango assay, has been validated in which ligand binding of a recombinant beta2-AR and subsequent recruitment of a recombinant beta-arrestin lead to the release of the transcriptional activator tTA, which upregulates transcription of a tTA-responsive luciferase gene. […] Compounds were screened as a concentration-titration series that ranged from 46 microM to 0.6 nM.
NCGC Assay Protocol Summary:
Tango cells were dispensed into white, solid, tissue-culture-treated 1536-well plates at 1500 cells/well in DMEM, containing 1% fetal bovine serum (FBS). Then, 23 nL of compounds or DMSO were delivered to each well using a pin tool. Plates were incubated at 37 degrees C, 5% CO2 for 18 hr. Then 2.5 uL luminescent substrate mix (in-house prepared: 150 mM Tris-Cl, pH 7.6, 3 mM MgCl2, 1% Triton X-100, 5 mM DTT, 0.5 mM CoA, 0.15 mM ATP, 0.44 mM D-luciferin, final concentrations) was added to each well. Plates were then incubated for 15 minutes at room temperature, and subsequently measured on a ViewLux plate reader for luminescent signal using a clear filter with a 10 second exposure and 2x binning. The %Activity was determined from the corrected luminescence values.
Concentration-response curves were fitted to the signals arising from the resulting luminescence. The concentration-effect curves were then classified based on curve quality (r2), response magnitude and degree of measured activity, and compounds were subsequently categorized based on their curve class.
Keywords: biased agonism, beta2-AR, beta-arrestin, GPCR, 7TMR, Tango, luminescence, MLSMR, MLPCN, NIH Roadmap, qHTS, NCGC

activation, inactive:
CCOC(=O)CC1COCCN1C(=O)c1cc(COc2ccc(F)c(F)c2)on1 (configuration not stated) 0.384%, COC/C=C/C1=CC2=CC(=O)C(C)(OC(=O)CCC(=O)OC)C(=O)C2=CO1 (configuration not stated) 0.0713%, O=C(CCn1nnnc1CN1CCOCC1)N1CCC(c2ccccc2Cl)C1 (configuration not stated) -0.681%, CC(=O)Oc1ccc(-c2cccc(C(=O)N3CCCCC3)c2)cc1 -0.158%, CC1(C)CC(=O)C(C=NCc2cccnc2)=C(O)C1 0.219%, N#C/C(=C\c1cccnc1)C(=O)Nc1ccc(SC(F)F)cc1 -0.913%, COc1ccc(OC)c(CNC(=O)Cn2nc(C)c3c(C)n(-c4ccc(C)cc4)nc3c2=O)c1 -0.685%, Cc1ccc(NN=Nc2nc3c([nH]2)c(=O)n(C)c(=O)n3C)cc1 -0.313%, COc1ccc(CNC(=O)C(C)NCc2ccccc2Cl)cc1 (configuration not stated) 0.288%, O=C(Cc1ccc(Cl)cc1)NC(=S)Nc1ccccc1O -0.0954%, Cc1ccccc1CCNC(=O)C1CCC(=O)N(Cc2ccc(Cl)cc2)C1 (configuration not stated) -0.532%, CC(C)OCCCNC(=O)c1ccc(C2SCC(=O)N2Cc2ccco2)cc1 (configuration not stated) 0.272%, COc1ccc(Cl)cc1S(=O)(=O)N1CCC(O)(c2ccc(Cl)cc2)CC1 -0.567%, Cc1nc2scc(-c3cccs3)c2c(=O)n1N -1.83%, CCOc1ccc(OCC)c(NC(=O)CSc2nnc(Cn3cnc4ccccc43)n2C)c1 -0.211%, O=S(=O)(O)CCN1CCOCC1 -0.0424%, CCN(C(=O)COC(=O)c1c(NC(C)=O)sc(C)c1C)C1CCS(=O)(=O)C1 (configuration not stated) -0.227%, OC(COCC1COc2ccccc2O1)CN1CCN(c2ccc(F)cc2)CC1 (configuration not stated) -0.322%, CCCCOC(=O)Nc1nccs1 0.2%, c1ccc(-c2cnc(CN3CCN(c4ccccc4)CC3)o2)cc1 -1.12%, CCc1ccc(-c2nc(SCC(=O)NC3CCCC3)n[nH]2)cc1 0.447%, C[C@H](CO)N1C[C@H](C)[C@@H](CN(C)C(=O)Nc2ccc3c(c2)OCO3)Oc2c(cccc2N(C)C)C1=O -0.0114%, CC1CCC2(CC1)NC(=O)N(Cc1nnc(-c3cccs3)o1)C2=O (configuration not stated) 0.245%, O=C(Nc1ccccc1F)C1C2C=CC3(O2)C1C(=O)N(c1cccnc1)C3C(=O)NC1CCCCC1 (configuration not stated) -0.119%, CCOC(=O)c1c(NC(=O)Cn2nc(C(F)(F)F)cc2C)sc2c1CCC2 -0.382%, CSCC[C@H](NC(=O)NC1CCCC1)C(=O)O 0.222%, CC(OC(=O)CN1C(=O)c2ccccc2C1=O)C(=O)c1ccccc1 (configuration not stated) -0.0877%, Cc1ccc(S(=O)(=O)NCCC(=O)NNC(=O)C2COc3ccccc3O2)cc1 (configuration not stated) -0.347%, O=C(O)c1cccnc1Sc1ncnc2sc3c(c12)CCC3 -0.363%, CCc1cccc(C)c1NC(=O)COC(=O)CC1CCCC1 -0.1%, NS(=O)(=O)c1cc2c(cc1Cl)NC(C(Cl)Cl)NS2(=O)=O (configuration not stated) -0.908%, Cc1noc(C)c1C(=O)OCC(=O)N1CCN(S(=O)(=O)c2ccc3ccccc3c2)CC1 -0.677%, CCOC(=O)C1=C(c2ccccc2)N=C2SCC(=O)N2C1c1ccc(O)c(OC)c1 (configuration not stated) -1.68%, Cn1c(SCC(=O)Nc2ccc(Cl)cc2)nc(O)cc1=O -0.732%, COc1cc(C2C3=C(CCCC3=O)OC3=C2C(=O)CCC3)ccc1OCC(=O)Nc1ccccc1 -0.63%, C[C@H]1COC(=O)[C@H](CC(=O)OC(C)(C)C)C/C=C\C[C@@H](CC(=O)N[C@H](CO)Cc2ccccc2)C(=O)N1 -0.195%, CCOC(=O)Cc1ncccc1C(=O)Nc1ccc(OC(F)(F)F)cc1 0.342%, O=C(NCc1ccccc1)C1CCCN(c2nc3ccsc3c(=O)s2)C1 (configuration not stated) 0.0158%, Cc1cc(C)c(C#N)c(SCC(=O)NN2CC(=O)N(c3ccccc3F)CC2=O)n1 -0.808%, NC(=O)c1ccsc1NC(=O)COC(=O)Cc1n[nH]c(=O)c2ccccc12 -0.009%, COc1cccc(N(CC(=O)NC2CCCC2)C(=O)CCCC(=O)Nc2ccccn2)c1 -0.143%, CC(C)C[C@@H](NC(=O)[C@H]1CCCN1C(=O)Cc1ccccc1)C(N)=O (PhAc-[dP]-[dL]-NH2) 0.667%, O=S(=O)(NC1CCCCC1)c1ccc(F)c2ccccc12 -0.345%, COC(=O)[C@H](CC(C)C)NC(=O)N1CCCCC1C (some centres not stated) -0.413%, Cc1ccc(CN2CCN(Cc3ccc(OCCO)cc3)CC2CCO)o1 (configuration not stated) -0.418%, Cc1nn(-c2ccccc2)c(NC(=O)c2cccs2)c(-c2ccc(Cl)cc2)c1=O -0.018%, Cc1ccc(NC(=S)NCCc2ccc(Cl)cc2)c(C)c1 -0.056%, CCOc1ccc(N(CC(=O)NCCc2ccc(F)cc2)S(=O)(=O)c2ccccc2)cc1 -0.258%, O=S(=O)(Cc1ccccc1)c1nc2ccccc2n1Cc1ccccn1 -0.237%, NC1=NC2(CCCCC2)N(c2ccc(F)cc2F)C(N)=N1 0.0396%, CSc1nc2nc3c(c(=O)n2[nH]1)CCC3 0.387%, COC(=O)C(C)n1cnc2c(nnn2-c2ccc(F)cc2)c1=O (configuration not stated) -1.45%
